In all, about 5,500 compounds went through this assay and about 2,000 (36%) were called active. Not shown: some 18% with an inconclusive outcome. Cut-off read from the data, not from the text of the source: active = normalized growth mostly below about 0.91 (no sharp cut-off); inconclusive = no clear call, values can overlap the other calls; inactive = mostly above about 0.92. This is one part of the list.
Test: chemical genetic growth profiling, strain panel (AID 1159580);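 note: tested at 20 µM; growth read once vehicle control cultures reached saturation at 30 °C; 1 = growth at the plate median or of vehicle wells; lower values mean less growth of the strain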
Settings: S. cerevisiae deletion strains, growth OD
[1] = locus YHR030C, strain SLT2, stronger effect = lower value
[2] = locus YHR079C, strain IRE1, stronger effect = lower value
[3] = locus YJL095W, strain BCK1, stronger effect = lower value
[4] = locus YJR066W, strain TOR1, stronger effect = lower value
[5] = locus YLR113W, strain HOG1, stronger effect = lower value
[6] = locus YNL183C, strain NPR1, stronger effect = lower value
[7] = locus YOR231W, strain MKK1, stronger effect = lower value

Measured: normalized growth

O=C(Nc1ccc(Cl)cc1)OCCSc1nc2ccccc2s1
inactive: locus YAR019C, strain CDC15, stronger effect = lower value 0.987 | locus YBL105C, strain PKC1, stronger effect = lower value 0.973 | locus YBR135W, strain CKS1, stronger effect = lower value 0.979 | locus YBR136W, strain MEC1, stronger effect = lower value 0.976 | locus YBR160W, strain CDC28, stronger effect = lower value 0.979 | locus YDL017W, strain CDC7, stronger effect = lower value 0.983 | locus YDL028C, strain MPS1, stronger effect = lower value 0.982 | locus YDL101C, strain DUN1, stronger effect = lower value 0.985 | locus YDL108W, strain KIN28, stronger effect = lower value 0.978 | locus YDL132W, strain cdc53, stronger effect = lower value 0.979 | locus YDL214C, strain PRR2, stronger effect = lower value 0.883 | locus YDR052C, strain DBF4, stronger effect = lower value 0.994 | locus YDR054C, strain cdc34, stronger effect = lower value 0.973 | locus YDR226W, strain ADK1, stronger effect = lower value 0.987 | locus YDR477W, strain SNF1, stronger effect = lower value 0.959 | locus YER123W, strain YCK3, stronger effect = lower value 0.887 | locus YER133W, strain GLC7, stronger effect = lower value 0.93 | locus YFL009W, strain cdc4, stronger effect = lower value 0.981 | locus YFL029C, strain CAK1, stronger effect = lower value 0.975 | locus YFR003C, strain YPI1, stronger effect = lower value 0.977 | locus YFR019W, strain FAB1, stronger effect = lower value 0.848 | locus YFR028C, strain CDC14, stronger effect = lower value 0.975 | locus YGR040W, strain KSS1, stronger effect = lower value 0.929 | locus YGR052W, strain FMP48, stronger effect = lower value 0.911 | locus YGR092W, strain DBF2, stronger effect = lower value 0.928 | [2] 0.902 | locus YHR082C, strain KSP1, stronger effect = lower value 0.86 | locus YHR205W, strain SCH9, stronger effect = lower value 0.695 | locus YIL147C, strain SLN1, stronger effect = lower value 0.988 | [3] 0.845 | locus YJL128C, strain PBS2, stronger effect = lower value 0.944 | locus YJL157C, strain FAR1, stronger effect = lower value 0.894 | locus YJR016C, strain ILV3, stronger effect = lower value 0.985 | locus YJR066W, strain TOR1 (second series), stronger effect = lower value 0.811 | [4] 0.833 | locus YKL048C, strain ELM1, stronger effect = lower value 1.01 | locus YKL067W, strain YNK1, stronger effect = lower value 0.901 | locus YKL101W, strain HSL1, stronger effect = lower value 0.952 | locus YKL193C, strain SDS22, stronger effect = lower value 0.983 | locus YKL203C, strain TOR2, stronger effect = lower value 0.987 | locus YLR133W, strain CKI1, stronger effect = lower value 0.93 | locus YLR403W, strain SFP1, stronger effect = lower value 0.899 | locus YML070W, strain DAK1, stronger effect = lower value 0.894 | locus YMR001C, strain CDC5, stronger effect = lower value 0.976 | locus YMR205C, strain PFK2 (second series), stronger effect = lower value 0.95 | locus YMR277W, strain FCP1, stronger effect = lower value 0.979 | locus YNL006W, strain LST8, stronger effect = lower value 0.991 | locus YNL020C, strain ARK1, stronger effect = lower value 0.929 | locus YNL161W, strain CBK1, stronger effect = lower value 0.985 | [6] 0.846 | locus YNL207W, strain RIO2, stronger effect = lower value 0.983 | locus YNL222W, strain SSU72, stronger effect = lower value 0.976 | locus YNL307C, strain MCK1 (second series), stronger effect = lower value 0.909 | locus YOL078W, strain AVO1, stronger effect = lower value 0.977 | locus YOL136C, strain PFK27, stronger effect = lower value 0.902 | locus YOR061W, strain CKA2, stronger effect = lower value 0.928 | locus YOR119C, strain RIO1, stronger effect = lower value 0.984 | [7] 0.931 | locus YOR329C, strain SCD5, stronger effect = lower value 0.987 | locus YPL031C, strain PHO85, stronger effect = lower value 0.955 | locus YPL153C, strain RAD53, stronger effect = lower value 0.95 | locus YPL204W, strain HRR25, stronger effect = lower value 0.922 | locus YPL209C, strain IPL1, stronger effect = lower value 0.982 | locus YPR025C, strain CCL1, stronger effect = lower value 0.977 | locus YPR106W, strain ISR1, stronger effect = lower value 0.984 | locus YPR111W, strain DBF20, stronger effect = lower value 0.972 | strain NNK1, stronger effect = lower value 0.988 | strain TSCII, stronger effect = lower value 0.979
active: [1] 0.757 | [5] 0.859

CCOC(=O)Nc1nc2ccccc2[nH]1
inactive: locus YAL021C, strain ccr4, stronger effect = lower value 0.936 | locus YAL026C, strain drs2, stronger effect = lower value 0.977 | locus YAL030W, strain snc1, stronger effect = lower value 0.96 | locus YBL061C, strain skt5, stronger effect = lower value 0.982 | locus YBR009C, strain hhf1, stronger effect = lower value 0.967 | locus YBR023C, strain chs3, stronger effect = lower value 0.995 | locus YBR171W, strain sec66, stronger effect = lower value 0.965 | locus YBR231C, strain swc5, stronger effect = lower value 0.988 | locus YBR279W, strain paf1, stronger effect = lower value 0.991 | locus YCL011C, strain gbp2, stronger effect = lower value 0.979 | locus YCL016C, strain dcc1, stronger effect = lower value 0.995 | locus YCL061C, strain MRC1, stronger effect = lower value 0.992 | locus YCL069W, strain vba3, stronger effect = lower value 0.992 | locus YCR088W, strain abp1, stronger effect = lower value 0.99 | locus YDL005C, strain med2, stronger effect = lower value 0.994 | locus YDL040C, strain nat1, stronger effect = lower value 0.994 | locus YDR001C, strain nth1, stronger effect = lower value 0.97 | locus YDR069C, strain doa4, stronger effect = lower value 0.902 | locus YDR137W, strain rgp1, stronger effect = lower value 0.865 | locus YDR159W, strain sac3, stronger effect = lower value 0.979 | locus YDR195W, strain ref2 1.13 | locus YDR297W, strain sur2, stronger effect = lower value 0.964 | locus YDR334W, strain swr1, stronger effect = lower value 0.947 | locus YDR335W, strain msn5, stronger effect = lower value 0.989 | locus YDR392W, strain spt3, stronger effect = lower value 0.972 | locus YEL003W, strain gim4, stronger effect = lower value 0.972 | locus YEL037C, strain rad23, stronger effect = lower value 0.984 | locus YEL061C, strain CIN8 (second series), stronger effect = lower value 0.983 | locus YER015W, strain faa2, stronger effect = lower value 0.972 | locus YER016W, strain bim1, stronger effect = lower value 0.994 | locus YER111C, strain swi4, stronger effect = lower value 0.991 | locus YER155C, strain BEM2 (second series), stronger effect = lower value 0.977 | locus YFR010W, strain ubp6, stronger effect = lower value 0.937 | locus YGL167C, strain pmr1, stronger effect = lower value 0.984 | locus YGL173C, strain kem1, stronger effect = lower value 0.953 | locus YGL227W, strain vid30, stronger effect = lower value 0.986 | locus YGL240W, strain doc1, stronger effect = lower value 0.941 | locus YGL253W, strain hxk2, stronger effect = lower value 0.982 | locus YHR013C, strain ard1, stronger effect = lower value 0.956 | locus YHR027C, strain rpn1, stronger effect = lower value 0.962 | [1] 0.969 | [2] 0.976 | locus YHR142W, strain chs7, stronger effect = lower value 0.986 | locus YJL092W, strain hpr5, stronger effect = lower value 0.999 | locus YJL095W, strain BCK1 (second series), stronger effect = lower value 0.975 | [3] 0.987 | locus YJL115W, strain asf1, stronger effect = lower value 0.961 | locus YJL129C, strain trk1, stronger effect = lower value 1.03 | locus YJL154C, strain vps35, stronger effect = lower value 0.982 | locus YJL164C, strain tpk1, stronger effect = lower value 0.986 | locus YJL166W, strain qcr8, stronger effect = lower value 0.977 | locus YJL187C, strain SWE1, stronger effect = lower value 0.988 | [4] 0.923 | locus YKL160W, strain elf1, stronger effect = lower value 0.985 | locus YKR026C, strain gcn3, stronger effect = lower value 0.996 | locus YKR091W, strain srl3, stronger effect = lower value 0.987 | locus YLL001W, strain dnm1, stronger effect = lower value 0.987 | locus YLL026W, stronger effect = lower value 0.974 | locus YLL041C, strain sdh2, stronger effect = lower value 0.978 | locus YLR027C, strain aat2, stronger effect = lower value 0.985 | [5] 1.03 | locus YLR221C, strain rsa3, stronger effect = lower value 0.988 | locus YLR258W, strain gsy2, stronger effect = lower value 0.984 | locus YLR262C, strain YPT6 (second series), stronger effect = lower value 0.933 | locus YLR320W, strain mms22, stronger effect = lower value 0.966 | locus YLR342W, strain FKS1, stronger effect = lower value 0.988 | locus YLR357W, strain rsc2, stronger effect = lower value 0.92 | locus YLR370C, strain arc18, stronger effect = lower value 0.986 | locus YLR384C, strain iki3, stronger effect = lower value 0.978 | locus YML120C, strain ndi1, stronger effect = lower value 0.998 | locus YMR058W, strain fet3, stronger effect = lower value 0.968 | locus YMR125W, strain sto1, stronger effect = lower value 1 | locus YMR129W, stronger effect = lower value 0.981 | locus YMR205C, strain PFK2, stronger effect = lower value 0.904 | locus YMR231W, strain pep5, stronger effect = lower value 0.989 | locus YNL071W, strain lat1, stronger effect = lower value 0.985 | [6] 0.942 | locus YNL209W, strain ssb2, stronger effect = lower value 0.971 | locus YNL248C, strain rpa49, stronger effect = lower value 0.998 | locus YNL322C, strain KRE1 (second series), stronger effect = lower value 0.983 | locus YNR049C, strain mso1, stronger effect = lower value 0.983 | locus YOR001W, strain rrp6, stronger effect = lower value 0.97 | locus YOR070C, strain gyp1, stronger effect = lower value 0.983 | locus YOR080W, strain dia2, stronger effect = lower value 0.971 | locus YOR083W, strain WHI5, stronger effect = lower value 0.974 | locus YOR106W, strain vam3, stronger effect = lower value 0.927 | [7] 0.954 | locus YOR265W, strain rbl2, stronger effect = lower value 0.987 | locus YOR270C, strain vph1, stronger effect = lower value 0.868 | locus YOR290C, strain snf2, stronger effect = lower value 0.895 | locus YPL051W, strain arl3, stronger effect = lower value 0.987 | locus YPL078C, strain atp4, stronger effect = lower value 0.986 | locus YPL106C, strain sse1, stronger effect = lower value 0.956 | locus YPL240C, strain hsp82, stronger effect = lower value 0.991 | locus YPL256C, strain CLN2, stronger effect = lower value 0.987
